From PubChem BioAssay (NCI)
Compounds without any hit were thinned out: in the full panel of roughly 83,000, 20% have a hit.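 Plates (96-well) were seeded with cells, treated with compound at one concentration, and incubated for 48 hours before percent growth was determined.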 Activity calls are given as the source filed them. How the source made its calls: active means growth percent below 10; inactive means the rest.

What follows are compounds tested on EKVX NSCLC (assay: NCI-60 one-dose screen, 48 h (100 = growth as untreated, 0 = no growth, -100 = all killed)). Settings: 10 µM.

| SMILES | growth |
| --- | --- |
| CC(=O)OC/C=C(/C)C[P+](c1ccccc1)(c1ccccc1)c1ccccc1 | 82.4% (inactive) |
| CCOC(=O)c1cc(C(=O)c2cc(OC)cc(OC)c2)n2ncc3ccccc3c12 | 61.5% (inactive) |
| C=CCN(CC=C)C(=O)[C@H](CC)[C@@H]1CC[C@@H](C)[C@@H]([C@H](C)[C@@H](O)[C@@H](C)C(=O)[C@H](CC)C2O[C@]3(C=CC(=O)[C@]4(CC[C@@](C)([C@H]5CC[C@](O)(CC)[C@H](C)O5)O4)O3)[C@H](C)C[C@@H]2C)O1 (stereo not given in full) | 12.8% (inactive) |
| Cc1c2c(nn1C(=O)c1nn(-c3ccc(Cl)cc3)cc1O)-c1ccccc1CC2 | 6.22% (active) |
| O=C(CCn1cnc2c(cc(-c3ccccc3)n2-c2ccccc2)c1=O)Nc1ccc(F)cc1 | 80.8% (inactive) |
| COc1ccc(-c2onc(N)c2-c2cc(OC)c3c(c2)OCO3)cc1 | 62% (inactive) |
| CCCN(CCC)C(=O)[C@H](CC)[C@@H]1CC[C@@H](C)[C@@H]([C@H](C)[C@@H](O)[C@@H](C)C(=O)[C@H](CC)C2O[C@]3(C=C[C@@H](O)[C@]4(CC[C@@](C)([C@H]5CC[C@](O)(CC)[C@H](C)O5)O4)O3)[C@H](C)C[C@@H]2C)O1 (stereo not given in full) | -13.6% (active) |
| CCOC(=O)c1cc(C(=O)c2cc(OC)c(OC)c(OC)c2)n2c1ccc1c3cccnc3ccc12 | 93.3% (inactive) |
| COc1cc(NC(=O)Nc2cnc(Nc3ccc(N4CCOCC4)cc3)nc2Oc2cccc(OC)c2)cc(OC)c1 | 66.5% (inactive) |
| Fc1ccc2[nH]cc(-c3nc(-c4ccsc4)cs3)c2c1 | 57.1% (inactive) |
| IC(I)I | 102% (inactive) |
| Cc1ccc(-n2c(C)nn3c(=O)c4c5c(sc4nc23)CN(C)CC5)cc1 | 95% (inactive) |
| CN(C)c1ccc(/C=N/NC(=O)c2ccccc2Nc2cccc(C(F)(F)F)c2)cc1 | 82.2% (inactive) |
| N#CC1=C(N)Oc2cc(N)ccc2C1c1cccnc1 (stereo not given) | 96.5% (inactive) |
| O=C(CCCCNC(=O)c1nc(-c2ccccc2)n(-c2ccccc2)n1)NO | 80.7% (inactive) |
| COc1ccc(-c2cc(-c3ccc(OC)c(OC)c3)nc(SCCCC(=O)NO)n2)cc1 | -15.3% (active) |
| COc1cc(C2CC(c3ccccc3)=NN2C(C)=O)cc(OC)c1OC (stereo not given) | 51% (inactive) |
| O=C(/C=C/C=C/c1c(C2CC2)nc2ccccc2c1-c1ccc(F)cc1)c1cccs1 | 49.3% (inactive) |
| CC(C)N(CCOc1ccc(-c2nc3sccn3c2-c2ccnc(S(C)(=O)=O)n2)cc1)C(C)C | 87.6% (inactive) |
| O=C(Nc1nc(-c2ccccc2)nc2c1sc(=S)n2-c1ccccc1)C(F)(F)F | 97.2% (inactive) |

| SMILES | growth |
| --- | --- |
| O=C(CSc1nnc(-c2ccc(Cl)cc2)o1)Nc1ccc(C(=O)/C=C/c2ccc(Cl)cc2)cc1 | 129% (inactive) |
| C=CCn1c(SCC(=O)Nc2ccc(C(=O)/C=C/c3ccc(OC)cc3)cc2)nnc1-c1ccc(OC)c(OC)c1 | 107% (inactive) |
| CN1CCN(CC(=O)Nc2cccc(-n3cc(-c4ccncc4)c(-c4ccc(Cl)c(O)c4)n3)c2)CC1 | 63.6% (inactive) |
| CCc1ccc(C2=NN(c3ccc(S(C)(=O)=O)cc3)C(=O)CC2)cc1 | 60.4% (inactive) |
| Cc1nn(-c2ccc(-c3ccc(OC(F)(F)F)cc3)cc2)c2nc(Cc3ccccc3)nc(N)c12 | 72.3% (inactive) |
| Cn1c2ccccc2c2c3[nH][nH]c(=O)c3c3c4ccccc4[nH]c3c21 | 49% (inactive) |
| CC[C@H]1OC(=O)[C@H](C)[C@@H](O[C@H]2C[C@@](C)(OC)[C@@H](O)[C@H](C)O2)[C@H](C)[C@@H](O[C@@H]2O[C@H](C)C[C@H](N(C)C)[C@H]2O)[C@](C)(OC)C/C(C)=C2/O[C@@]1(C)C=C2C | 75% (inactive) |
| C=C(C)[C@@H]1CC[C@]2(COCCC#N)CC[C@]3(C)[C@H](CC[C@@H]4[C@@]5(C)Cc6c([nH]c7ccccc67)C(C)(C)[C@@H]5CC[C@]43C)[C@@H]12 | 116% (inactive) |
| CC(=O)[C@H]1CC[C@]2(C)[C@@H]1CC[C@@H]1[C@@]3(C)CC(CCC#N)(CCC#N)C(=O)C(C)(C)[C@@H]3CC[C@]12C | 91.8% (inactive) |
| O=C1c2ccccc2C(=O)c2c1ccc(C(Br)Br)c2Cl | 66.6% (inactive) |
| Clc1ccc(/C=C2\CCCC3C2=Nc2ccccc2NC3c2ccc(Cl)cc2)cc1 (stereo not given) | 89.3% (inactive) |
| Cc1ccc(/C=C/C(=O)C(=O)/C=C/c2ccc(C)cc2)cc1 | 92.7% (inactive) |
| O=C(Nc1ccccc1)Nc1ncnc2c1ncn2-c1ccccc1 | 78.5% (inactive) |
| CCn1c(SC/C(=N/O)c2ccccc2)nnc1-c1ccccc1 | 90.6% (inactive) |
| Cc1cc(SCc2ccccc2)nc(N)n1 | 96.7% (inactive) |
| COc1cc2cc(Oc3ccc(NC(=O)Nc4ccc(Cl)c(C(F)(F)F)c4)cc3)c(C)nc2cc1OC | 8.83% (active) |
| CCCCCCCCCCCCCCCCCC[n+]1ccc2c(C)c3c(c(C)c2c1)c1cc(O)ccc1n3CC | 19.5% (inactive) |
| CN1CCc2c(sc3nc4n(-c5ccc(Cl)cc5)cnn4c(=O)c23)C1 | 87.2% (inactive) |
| CN1CCc2c(sc3nc4n(-c5ccc(Cl)cc5)c(=O)[nH]n4c(=O)c23)C1 | 101% (inactive) |
| C[n+]1c2ccccc2nc2ccccc21 | 54.9% (inactive) |
